# Test results as given in the supplement of paper PMC8728848.
# About 410 targets per protein were measured; listed, in parts, are those with the strongest signals and a random draw of the rest.
# B1: Epa19 (Candida glabrata) (protein)
# chain: MGSSHHHHHHSSGLVPRGSHMASSKDPTRFPIGCSPQVLKTQPGLAVKLYSYGHPVPGCSYITYQYPDFPRSGYKKERKLADITGVNGKIDIDLKPNDPCRVLTGHLPSNYNYPDTLTYTNFTMILYGYFQPKVTGYHTFNLEADDLLFMNLGAGNAFDCCKAESTLDNFGNYQSYSLWGSDYAKANITVFLVSGVYYPIRLFYVNRDNNAVIDFSFTTEFDKEKVHDFTSYFFSASDGEQCPGSV
# Legend:
# Experiment in all cases: glycan array binding signal (z-score within array); higher = stronger binding
# Conditions in all cases: glycan notation: IUPAC condensed, linker removed
# [1] = molecular target: GalNAc(b1-3)Gal(a1-4)Gal(b1-4)GlcNAc
# In short: (§1)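 The Consortium for Functional Glycomics database supplied 3228 glycan arrays, of which those lacking an available protein sequence were dropped. The binding signal, a within-array Z-score, was averaged across arrays of the same protein sequence and across linkers. Negative scores can be read as non-binding.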
# [2] = molecular target: GalNAc(b1-3)Gal(a1-6)Gal(b1-4)Glc
# In short: as §1
# [3] = molecular target: Glc(a1-4)Glc(a1-4)Glc(a1-4)Glc
# In short: as §1
# [4] = molecular target: GlcNAc(a1-4)Gal(b1-4)GlcNAc(b1-3)Gal(b1-4)GlcNAc(b1-3)Gal(b1-4)GlcNAc
# In short: as §1
# [5] = molecular target: GlcNAc(b1-3)Gal
# In short: as §1
# [6] = molecular target: GlcNAc(b1-3)Gal(b1-4)Glc
# In short: as §1
# [7] = molecular target: GlcNAc(b1-3)Gal(b1-4)GlcNAc
# In short: as §1
# [8] = molecular target: GlcNAc(b1-3)Gal(b1-4)GlcNAc(b1-3)Gal(b1-4)GlcNAc(b1-2)[GlcNAc(b1-3)Gal(b1-4)GlcNAc(b1-3)Gal(b1-4)GlcNAc(b1-6)]Man(a1-6)[GlcNAc(b1-3)Gal(b1-4)GlcNAc(b1-3)Gal(b1-4)GlcNAc(b1-2)Man(a1-3)]Man(b1-4)GlcNAc(b1-4)[Fuc(a1-6)]GlcNAc
# In short: as §1
# [9] = molecular target: GlcNAc(b1-3)Gal(b1-4)GlcNAc(b1-3)Gal(b1-4)GlcNAc(b1-3)Gal(b1-4)GlcNAc(b1-2)[GlcNAc(b1-3)Gal(b1-4)GlcNAc(b1-3)Gal(b1-4)GlcNAc(b1-3)Gal(b1-4)GlcNAc(b1-6)]Man(a1-6)[GlcNAc(b1-3)Gal(b1-4)GlcNAc(b1-3)Gal(b1-4)GlcNAc(b1-3)Gal(b1-4)GlcNAc(b1-2)Man(a1-3)]Man(b1-4)GlcNAc(b1-4)[Fuc(a1-6)]GlcNAc
# In short: as §1
# [10] = molecular target: GlcNAc(b1-3)Gal(b1-4)GlcNAc(b1-3)Gal(b1-4)GlcNAc(b1-3)Gal(b1-4)GlcNAc(b1-3)Gal(b1-4)GlcNAc(b1-2)[GlcNAc(b1-3)Gal(b1-4)GlcNAc(b1-3)Gal(b1-4)GlcNAc(b1-3)Gal(b1-4)GlcNAc(b1-3)Gal(b1-4)GlcNAc(b1-6)]Man(a1-6)[GlcNAc(b1-3)Gal(b1-4)GlcNAc(b1-3)Gal(b1-4)GlcNAc(b1-3)Gal(b1-4)GlcNAc(b1-3)Gal(b1-4)GlcNAc(b1-2)Man(a1-3)]Man(b1-4)GlcNAc(b1-4)[Fuc(a1-6)]GlcNAc
# In short: as §1
# [11] = molecular target: GlcNAc(b1-4)GlcNAc(b1-4)GlcNAc
# In short: as §1
# [12] = molecular target: GlcNAc(b1-6)Gal(b1-4)GlcNAc
# In short: as §1
# [13] = molecular target: Kdn(a2-6)Gal(b1-4)GlcNAc
# In short: as §1
# [14] = molecular target: Man(a1-2)Man(a1-6)[Man(a1-3)]Man(a1-6)[Man(a1-2)Man(a1-2)Man(a1-3)]Man(b1-4)GlcNAc(b1-4)GlcNAc
# In short: as §1
# [15] = molecular target: Man(a1-6)Man
# In short: as §1
# [16] = molecular target: Neu5Ac(a2-3)Gal(b1-3)GlcNAc(b1-2)Man
# In short: as §1
# [17] = molecular target: Neu5Ac(a2-3)Gal(b1-3)[GlcNAc(b1-6)]GalNAc
# In short: as §1
# [18] = molecular target: Neu5Ac(a2-3)Gal(b1-3)[Neu5Ac(a2-6)]GlcNAc(b1-3)[Fuc(a1-3)[Gal(b1-4)]GlcNAc(b1-6)]Gal(b1-4)Glc
# In short: as §1
# [19] = molecular target: Neu5Ac(a2-3)Gal(b1-3)]Neu5Ac(a2-3)Gal(b1-4)]GlcNAc
# In short: as §1
# [20] = molecular target: Neu5Ac(a2-3)Gal(b1-4)GlcNAc(b1-3)Gal(b1-4)GlcNAc(b1-3)Gal(b1-4)GlcNAc
# In short: as §1
# [21] = molecular target: Neu5Ac(a2-3)Gal(b1-4)GlcNAc(b1-3)Gal(b1-4)[Fuc(a1-3)]GlcNAc
# In short: as §1
# [22] = molecular target: Neu5Ac(a2-3)Gal(b1-4)[Fuc(a1-3)]GlcNAc(b1-3)GalNAc
# In short: as §1
# [23] = molecular target: Neu5Ac(a2-3)[GalNAc(b1-4)]Gal(b1-4)Glc
# In short: as §1
# [24] = molecular target: Neu5Ac(a2-6)Gal(b1-4)Glc
# In short: as §1
# [25] = molecular target: Neu5Ac(a2-6)Gal(b1-4)GlcNAc
# In short: as §1
# [26] = molecular target: Neu5Ac(a2-6)Gal(b1-4)GlcNAc(b1-3)Gal(b1-4)GlcNAc
# In short: as §1
# [27] = molecular target: Neu5Ac(a2-6)Gal(b1-4)GlcNAc(b1-3)Gal(b1-4)GlcNAc(b1-3)Gal(b1-4)GlcNAc(b1-2)Man(a1-3)[Neu5Ac(a2-6)Gal(b1-4)GlcNAc(b1-3)Gal(b1-4)GlcNAc(b1-3)Gal(b1-4)GlcNAc(b1-2)Man(a1-6)]GalNAc
# In short: as §1
# [28] = molecular target: Neu5Ac(a2-6)GalNAc
# In short: as §1
# [29] = molecular target: Neu5Ac(a2-8)Neu5Ac(a2-8)Neu5Ac(a2-8)Neu5Ac(a2-3)[GalNAc(b1-4)]Gal(b1-4)Glc
# In short: as §1
# [30] = molecular target: Neu5Ac(b2-6)GalNAc
# In short: as §1
# [31] = molecular target: Neu5Gc(a2-3)Gal(b1-4)GlcNAc(b1-3)Gal(b1-4)GlcNAc(b1-2)Man(a1-3)[Neu5Gc(a2-3)Gal(b1-4)GlcNAc(b1-3)Gal(b1-4)GlcNAc(b1-2)Man(a1-6)]Man(b1-4)GlcNAc(b1-4)GlcNAc
# In short: as §1
# [32] = molecular target: Neu5Gc(a2-8)Neu5Gc(a2-3)Gal(b1-4)GlcNAc
# In short: as §1
binder,measurement,setting,value
B1,glycan array binding signal (z-score),[1],-0.192
same,glycan array binding signal (z-score),[2],-0.525
same,glycan array binding signal (z-score),[3],0.084
same,glycan array binding signal (z-score),[4],-0.551
same,glycan array binding signal (z-score),[5],-1.24
same,glycan array binding signal (z-score),[6],-0.077
same,glycan array binding signal (z-score),[7],-0.29
same,glycan array binding signal (z-score),[8],3.06
same,glycan array binding signal (z-score),[9],2.24
same,glycan array binding signal (z-score),[10],2.39
same,glycan array binding signal (z-score),[11],-0.295
same,glycan array binding signal (z-score),[12],0.368
same,glycan array binding signal (z-score),[13],-0.099
same,glycan array binding signal (z-score),[14],-0.373
same,glycan array binding signal (z-score),[15],0.479
same,glycan array binding signal (z-score),[16],-1.47
same,glycan array binding signal (z-score),[17],-0.681
same,glycan array binding signal (z-score),[18],-0.06
same,glycan array binding signal (z-score),[19],1.09
same,glycan array binding signal (z-score),[20],0.026
same,glycan array binding signal (z-score),[21],-0.678
same,glycan array binding signal (z-score),[22],3.04
same,glycan array binding signal (z-score),[23],0.603
same,glycan array binding signal (z-score),[24],-0.768
same,glycan array binding signal (z-score),[25],-0.869
same,glycan array binding signal (z-score),[26],-1.3
same,glycan array binding signal (z-score),[27],3.53
same,glycan array binding signal (z-score),[28],-0.465
same,glycan array binding signal (z-score),[29],-0.059
same,glycan array binding signal (z-score),[30],-0.238
same,glycan array binding signal (z-score),[31],-0.264
same,glycan array binding signal (z-score),[32],-0.386
